Shiga toxin inh – Shiga toxin inhibition. Vero cells, Shiga toxin protein synthesis inhibition reporter. inhibition, % at 38.7 µM. 290,000 compounds, 9.2% hits. AID 2315; in the data active = inhibition mostly above about 28%, no sharp cut-off; inactive = mostly below about 43%; note: 0% is about no effect
Pf growth 96h – inhibits malaria parasite growth, 96 h; P. falciparum luciferase reporter growth, 96 h; Potency, µM (titrated, usually from 28.7 µM), without a hit: at the top dose activity change, negative = inhibition, usual class: inhibitors; AID 504834; 320,000 compounds, 6.9% hits; note: potency is the fitted concentration of half-maximal effect; % is set by controls: 0 for no effect and ±100 for the full control effect
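96 h incubation, 37 C, 5% CO2, of luciferase-reporter P. falciparum-infected RBCs (2% hematocrit, 0.05% parasitemia final) with test compounds; endpoint luminescence.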
Pf growth 48h – P. falciparum growth inhibition at 48 hours (one generation). P. falciparum luciferase growth in erythrocytes, 48 h. Potency, µM (titrated, usually from 28.7 µM), for the others: at the highest dose activity change, negative = inhibition, hits mostly inhibitors. 310,000 compounds, 5.9% hits. AID 504832; note: potency is the fitted concentration of half-maximal effect; % is set by controls: 0 for no effect and ±100 for the full control effect
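Here the parasites carry a stable luciferase gene and grow inside erythrocytes in Albumax-based RPMI medium with compound for one erythrocytic cycle. Activity is scored as loss of luminescent signal.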
Cycloheximide cs – affects cycloheximide protein synthesis inhibition readout, counter-screen | max response, % | cell reporter, cycloheximide protein synthesis inhibition counterscreen | AID 2314 | 300,000 compounds, 12% hits; in the data active = max response mostly above about 13%, no sharp cut-off; inactive = mostly below about 14%; note: read at 38.3 µM for the half of the compounds with a filed dose; 0% is about no effect
The depositor's hits bear a star; i = inactive; u = inconclusive; x = not tested or not shown; + = active, no number. Compounds with a hit are over-represented: about 21% of the library has one in this group of screens. Unless noted, calls come from the whole dose curve; as a rule, active = well fitted inhibition curve with a large enough effect; inconclusive = small, poorly fitted or top-dose-only effect, or another doubt; inactive = no such curve, though single readings can be large or run the other way.

SMILES	Shiga toxin inh	Pf growth 96h	Pf growth 48h	Cycloheximide cs
CCC(CNC(=O)c1c(C)nn(-c2ccccc2)c1Cl)c1ccccc1 (stereo not given)	2	u	u	-2
COc1ccc(/C=C(\C#N)c2nc(-c3cc4c(ccc5ccccc54)oc3=O)cs2)cc1O	-4	x	x	-2
Cc1ccc(CN2CCN(c3cccc4[nH]ccc34)CC2)cc1	-3	-19%	-14%	-1
O=C(NCC(c1ccco1)N1CCc2ccccc21)C(=O)Nc1ccccc1 (stereo not given)	x	u	1.3µM*	x
Cc1ccc(NC(=O)CN2C(=O)c3ccccc3C2=O)c(C)c1	13	u	21%	-3
CN(C)C1=NC[C@H](Cc2ccccc2)N1CCCC1CCCCC1	x	5.2µM*	7.4µM*	x
O=C(Nc1ccccc1)c1ccc(S(=O)(=O)N2CCCC2)cc1	-1	37%	u	-2
CC(=O)c1c(C)[nH]c(C(=O)OCC(=O)NCCC2=CCCCC2)c1C	x	u	13µM*	x
Cc1cccc(C(=O)N2CCC(=O)N(C(COCc3ccccc3)Cc3ccccc3)CC2)c1 (stereo not given)	-22	13µM*	-23%	-3
COc1cccc(OCCNC(=O)c2cc([N+](=O)[O-])cc([N+](=O)[O-])c2)c1	-11	9%	u	6
Cn1cnnc1SCc1ccc(C(=O)NN)cc1	48	-15%	7%	45*
COc1ccccc1C(=O)NNC(=O)CCC(=O)NCc1ccccc1	-5	31%	25%	1
CCOc1ccc(CN(C)C(=O)CCNC(=O)c2ccco2)cc1	x	-13%	-8%	x
Cc1ccccc1OCC(=O)NC1CCCCCCC1	59*	32%	32%	12
COc1ccc(NC(=O)C(=O)NNC(=O)c2cccs2)c(OC)c1	8	91%	13%	-3
CC(C)(CNC(=O)CCC1CCCC1)CNC(=O)CCC1CCCC1	-12	10µM*	u	9
COc1ccccc1CN(C)C(=O)c1ccccc1Sc1ccccc1C#N	-12	u	14%	-2
CNS(=O)(=O)c1ccc(N=Cc2c(O)n(-c3ccccc3)c(=O)[nH]c2=O)cc1	3	0%	15%	-3
CC1CN(C(=O)CCC(=O)NCCCN2CCN(Cc3ccccc3)CC2)c2cc(Cl)ccc2O1 (stereo not given)	-5	u	u	-9
COCCn1nnnc1C(C(C)C)N1CCSCC1 (stereo not given)	1	0%	-20%	4
COc1cccc(C2Nc3ccccc3C(=O)N2c2ccc(F)cc2)c1O (stereo not given)	79*	223%	x	59*
COc1ccc2oc(C(=O)OCC(=O)NC3CCCC3)c(C)c2c1	71*	46%	32%	38*
O=C(NCc1cccc2ccsc12)c1cccs1	x	43%	19%	x
COc1ccc(CNc2ccc3c(c2)ncn3-c2ccccc2OC)cc1	45	13µM*	15µM*	-1
CN(C(=O)c1ccoc1)c1ccccc1I	25	x	x	-3
SMILES	Shiga toxin inh	Pf growth 96h	Pf growth 48h	Cycloheximide cs
COc1ccc(/C=N/OC(=O)Nc2ccccc2)cc1[N+](=O)[O-]	+	32%	47%	33*
Cc1cccc(NS(=O)(=O)c2cc3c(cc2C)n(C)c(=O)c(=O)n3C)c1	-8	13µM*	u	2
Cc1cccc(Nc2nc(CC(=O)O)cs2)c1	105*	u	46%	41*
Cc1ccc(CNC(=O)c2ccc(Cn3cc(-c4ccc(C)cc4)nc3-c3ccncc3)cc2)cc1	42*	u	u	41*
O=C(CNS(=O)(=O)c1ccc(Br)s1)Nc1ccc2c(c1)OCCO2	39	13µM*	u	32*
COc1cccc(N2CCN(C(=O)CC(C)(C)CC3=NS(=O)(=O)c4ccccc4N3)CC2)c1	-13	u	u	-1
COc1ccc(S(=O)(=O)NNC(=O)Nc2ccc(C)cc2C)c(OC)c1	-9	-16%	7%	-1
Cc1nn(-c2ccccc2)c(N2CCCC2)c1/C=N/O	-7	x	0%	-1
COc1ccc(C(C)NC(=S)NC2CCCC2)cc1OC (stereo not given)	-11	u	1.9µM*	-4
COC(=O)C(Cc1ccccc1)NC(=O)CNC(=O)c1sc2ccccc2c1Cl (stereo not given)	-12	18%	-2%	-3
Oc1ccc(N=Nc2ccc3c(c2)OCCO3)c2ncccc12	95*	1µM*	u	48*
COc1cc(C(=O)N/N=C/c2sc(=O)n(-c3ccccc3)c2Cl)cc(OC)c1OC	16	0%	-18%	19*
CCOC(=O)c1ccc(NC(=S)N2CCSC2c2c(F)cc(F)cc2F)cc1 (stereo not given)	8	-20%	u	7
CN(CC(=O)Nc1ccc(S(=O)(=O)N2CCOCC2)cc1)Cc1ccc(F)cc1	x	13µM*	u	x
O=C(c1ccc(Cl)c(S(=O)(=O)N2CCc3ccccc3C2)c1)N1CCN(c2ccccc2)CC1	-11	u	u	-2
COc1cccc(NC(=O)CCN2C(=O)c3ccccc3Sc3ncccc32)c1	-5	2.9µM*	-16%	-1
Cc1ccccc1OCc1nc2ccccc2c(=O)n1/N=C/c1cccc([N+](=O)[O-])c1	+	99%	80%	23*
O=C(Nc1ccc2c(c1)OCO2)c1c(F)c(F)c(F)c(F)c1F	6	x	-6%	10
c1ccc(CCNc2nnnn2-c2ccccc2)cc1	30	2%	-23%	24*
Cc1ccc(/C=N/Nc2nc(Cl)c(Cl)cc2Cl)s1	96*	288%	101%	28*
O=C1c2ccccc2C(=O)c2c(NCc3cccnc3)cccc21	58	u	u	10
COc1ccc(-c2cc(-c3nnc(COC(=O)c4ccc(O)cc4)o3)c3ccccc3n2)cc1OC	-4	u	9.3µM*	-2
CC(NC(=S)NC1CCC(C(C)(C)C)CC1)c1ccccc1 (stereo not given)	-5	9.3µM*	7.4µM*	-2
COc1cccc(CNC(=O)CCC(=O)N2CC(C)Oc3ccccc32)c1OC (stereo not given)	-4	5.2µM*	17%	1
NNC(=O)c1ccccc1OCc1ccccc1	38*	u	15%	17*
SMILES	Shiga toxin inh	Pf growth 96h	Pf growth 48h	Cycloheximide cs
Cn1nc(C(=O)NCc2ccccc2)c2c1-c1ccccc1S(=O)(=O)C2	-3	79%	0%	15
CCCCOC(=O)C1=C(C)Nc2ncnn2C1c1cc(OC)ccc1OC (stereo not given)	-10	41%	8%	-3
COc1cc(/C=C/c2nc3ccccc3c(=O)n2-c2ccccc2O)ccc1O	-6	9.3µM*	9.3µM*	-2
CCCCCSc1nc2c(c(=O)[nH]c(=O)n2C)n1C	-14	17%	x	-5
CCc1ccc(OCCNC(=O)c2ccco2)cc1	52*	37%	-28%	34*
O=C(CCC1CCCCC1)NCCN1C2=NC[C@H](Cc3ccccc3)N2C[C@H]1Cc1ccc(O)cc1	2	4.7µM*	u	2
CN(C(=O)c1nn(C)c2c1CSc1ccccc1-2)c1ccccc1Cl	33*	-14%	-6%	25*
NC(=O)CSc1nnc(-c2ccco2)n1-c1ccccc1	-10	25%	-1%	-2
CC(=O)c1cccc(NS(=O)(=O)c2ccc(-c3cc(C)no3)s2)c1	3	1%	14%	-5
Cc1ccc(CSCC(=O)N/N=C/c2sccc2C)cc1	-3	x	5%	2
COc1ccc(S(=O)(=O)N2CCCCCC2)cc1NC(=O)c1c2c(nc3ccccc13)CCN(Cc1ccccc1)C2	-11	1.5µM*	1.5µM*	12
OCC[C@@H]1C[C@@H](O)[C@H](O)[C@]2(CCc3ccccc3CO2)O1	-5	21%	42%	1
Cc1ccc(NC(=O)c2ccc([N+](=O)[O-])o2)c(C)c1	80*	-31%	u	38*
COc1ccccc1CNC(=O)/C=C/c1ccc(Br)o1	-9	u	3%	7
Cc1cccc(CSc2ccc3nnc(-c4ccccn4)n3n2)c1	3	u	3.7µM*	11

High-throughput results from PubChem BioAssay.
